To fix the notation:
B1: Caulobacter ParB omega fusion; a variant is named by its letters at X, in order, B8GW30 (parent)
chain: MESVVVGEPGMSEGRRGLGRGLSALLGEVDAAPAQAPGEQLGGSREAPIEILQRNPDQPRRTFREEDLEDLSNSIREKGVLQPILVRPSPDTAGEYQIVAGERAWRAAQRAGLKTVPIMVRELDDLAVLEIGIIENVQRADLNVLEEALSYKVLMEKFERTQENIAQTIGKSXSHVANXMRLLXLPDEVQSYLVSGELTAXHARAIAAAADPVALAKQIIEGGLSVRETEALARKAPNLSAGKSKGGRPPRVKDTDTQALESDLSSVLGLDVSIDHRGSTGTLTITYATLEQLDDLCNRLTRGI

The full ranking holds about 81,000 sequences; the median of “one-hybrid fitness for binding parS DNA” is about -0.17, and the highest 2% start at about 0.51. For the sample, the highest values were picked, then their nearest neighbours and some sequences at random.

Variants of B1 are the subject of this assay. Briefly: one-hybrid fitness for binding parS DNA (scaled: cognate 1, non-cognate 0); higher = stronger binding. As to conditions: with parS DNA site. The method, boiled down: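 In E. coli USO, a HIS3 reporter with its site placed 19 bp from the promoter was used to select Caulobacter ParB variants randomised at four specificity codons. Growth lasted 48 hours at 37°C on histidine-free M9 containing 0.1 mM IPTG and 5 mM 3-AT. Fitness was taken as the log change in variant-to-wild-type read ratio from Illumina sequencing of pre- and post-selection plasmids, rescaled between the non-cognate and cognate sites.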
For the variant FRDR, the “one-hybrid fitness for binding parS DNA” value is not above 0.2.
For TQKT, the “one-hybrid fitness for binding parS DNA” value is not above 0.2.
Under WTHY stands not above 0.2.
With REHK the figure was not above 0.2.
With GALF the figure was not above 0.2; with VMFV, not above 0.2.
On to LLFI, for which the “one-hybrid fitness for binding parS DNA” value was not above 0.2.
Under NARA stands not above 0.2; under RARA, 0.658; under DARA, not above 0.2.
With NAQA the figure was not above 0.2; with RAQA, 0.548; with PICM, not above 0.2.
With LVHY the figure was not above 0.2.
In the case of WEWS, the “one-hybrid fitness for binding parS DNA” value was not above 0.2.
Consider SNSE, for which the “one-hybrid fitness for binding parS DNA” value was not above 0.2.
Under RTDN stands 0.404.
As to RTDS, the “one-hybrid fitness for binding parS DNA” value amounted to 0.989.
With RTDH, the “one-hybrid fitness for binding parS DNA” value was not above 0.2.
Under RTNS stands 0.874; under RTND, not above 0.2; under RTNN, 0.424.
Under FLHS stands not above 0.2; under LGVG, not above 0.2; under ALYT, not above 0.2.
Under QTLN stands not above 0.2; under DVLN, not above 0.2.
For TSTW, the “one-hybrid fitness for binding parS DNA” value is not above 0.2.
EGNL: the “one-hybrid fitness for binding parS DNA” value was not above 0.2.
For RQNC, the “one-hybrid fitness for binding parS DNA” value was found to be 0.947.
Take RQND: the “one-hybrid fitness for binding parS DNA” value turned out to be 0.221.
For the variant RQNN, the “one-hybrid fitness for binding parS DNA” value was 0.435.
As for RQDQ, the “one-hybrid fitness for binding parS DNA” value was not above 0.2.
As for RQDC, the “one-hybrid fitness for binding parS DNA” value is 0.863.
Under RQDK stands not above 0.2.
AQKR: the “one-hybrid fitness for binding parS DNA” value was not above 0.2.
With ICTY the figure was not above 0.2; with TAVI, not above 0.2; with FVPC, not above 0.2.
With LNCS the figure was not above 0.2.
With DVAA, the “one-hybrid fitness for binding parS DNA” value was not above 0.2.
With RVFA the figure was 0.611; with NVAA, not above 0.2.
For the variant RVAA, the “one-hybrid fitness for binding parS DNA” value was determined as 0.582.
With ELAG the figure was not above 0.2; with GGPT, not above 0.2.
CRIG: the “one-hybrid fitness for binding parS DNA” value is not above 0.2.
Under ILFC stands not above 0.2.
As to DQVG, the “one-hybrid fitness for binding parS DNA” value is not above 0.2.
Under LIPT stands not above 0.2; under RQIS, 0.87.
With RQPN the figure was not above 0.2.
With RQIR the figure was not above 0.2; with RQPS, 0.535.
Turning to RQPP, the “one-hybrid fitness for binding parS DNA” value is not above 0.2.
Take RQIT: the “one-hybrid fitness for binding parS DNA” value turned out to be 0.647.
Under RQID stands not above 0.2; under RQPC, 0.426; under RQPT, 0.387.
With RQIP the figure was not above 0.2; with RQIY, 0.256.
Under RQIC stands 0.735.
Consider PHRE, for which the “one-hybrid fitness for binding parS DNA” value was not above 0.2.
With KTEC the figure was not above 0.2.
As for QHGS, the “one-hybrid fitness for binding parS DNA” value was not above 0.2.
Take NLTC: the “one-hybrid fitness for binding parS DNA” value was not above 0.2.
With VSIA the figure was not above 0.2; with TPVW, not above 0.2; with SHLF, not above 0.2.
With STKF the figure was not above 0.2; with TPQT, not above 0.2; with VRSR, not above 0.2.
Regarding VFSG, the “one-hybrid fitness for binding parS DNA” value was not above 0.2.
With HISS the figure was not above 0.2.
As for ADIG, the “one-hybrid fitness for binding parS DNA” value is not above 0.2.
With PGTC the figure was not above 0.2.
Under LVVH stands not above 0.2.
Under HWLK stands not above 0.2; under MKPK, not above 0.2; under SPFG, not above 0.2.
Take RLDT: the “one-hybrid fitness for binding parS DNA” value worked out at 0.806.
With RLNT the figure was 0.908.
Under RLDR stands not above 0.2; under RLDM, 0.299; under RLNP, not above 0.2.
Under RLNN stands 0.455.

The record behind these values is a collection of fitness landscapes (doi:10.1016/j.celrep.2020.107928).
